HSP90 inh – HSP90 refolding inhibition in rabbit reticulocyte lysate. 290,000 tested, 0.91% active. inhibition, % at 5.6 µM. luciferase refolding luminescence, 3 h;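 active means inhibition above the screen-wide mean plus 3 SD, computed separately per campaign, cut at about 16% in these data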;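 further: inhibitors lower the luminescence because luciferase stays unfolded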
TROY NFkB inh – inhibitors of TROY-dependent NF-kB signaling; inhibition, % at 10 µM; 360,000 tested, 0.98% active; AID 1347056; Q293 LMP1-TROYcd NF-kB luciferase reporter, 4 h;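 active means compounds whose plate-normalised and pattern-corrected inhibition of the luciferase reporter signal at the single screening dose is 50% or more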
aDG glyco up – alpha-DG glycosylation activation; 360,000 tested, 0.22% active; activation, % at 10 µM; AID 624168; Pro5-aDG cells, alpha-DG glycosylation AlphaScreen (IIH6); 0% Pro5, 100% B10-LARGE cell signal;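 active means activation of at least 8% versus controls, or a plate z-score of at least 8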;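 further: Pro5 are CHO cells carrying HIG-tagged alpha-DG that lacks glycosylation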
LGR2 inh – inhibitors of bursicon-induced Drosophila LGR2 receptor cAMP signaling | inhibition, % at 9.99 µM | 380,000 tested, 0.35% active | HEK293 LGR2, CRE-luciferase, bursicon-stimulated, 4 h;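 active means drop in luminescence signal, shown as inhibition above about 50% in the replicate tests, limit read from the data, passing the limit was not always enough; inconclusive means probably only some replicates passing the limit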;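 further: agonist challenge used bursicon conditioned medium at about half maximal strength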
TWEAK Fn14 block – inhibitors of TWEAK-Fn14 interaction signaling; AID 1159606; 360,000 tested, 2% active; inhibition, % at 10 µM; TWEAK-stimulated Fn14 reporter cells, luciferase luminescence, 8 h; in the data active means inhibition above about 50%
EBV LMP1 NFkB – Epstein-Barr LMP1 NF-kappaB reporter inhibition; LMP1-induced NF-kappaB luciferase reporter cells, luminescence; inhibition, % at 12.5 µM; 350,000 tested, 0.69% active; in the data active means inhibition above about 41%; inconclusive means no clear call, values can overlap the other calls
Of the large screens only hits and unclear results are named; the others gave an inactive call. The list is not random: actives were taken first. Their share in the collection is about 2.6%.

Cc1ccccc1-c1cnc2c(c1)C(=O)N([C@H](C)CO)C[C@H](C)[C@@H](CN(C)Cc1cncnc1)O2	none (no result: HSP90 inh, TROY NFkB inh, aDG glyco up, TWEAK Fn14 block, EBV LMP1 NFkB)
CCN(CC)C(=O)c1cccc(-c2csc(C(C)(O)c3cccc(F)c3)n2)c1 (configuration not stated)	TWEAK Fn14 block 53.0 (no result: HSP90 inh, EBV LMP1 NFkB)
Cc1cccc2sc(NC(=O)C3CCCO3)nc12 (configuration not stated)	none
O=C(/C=C/c1ccccc1)NC(NC(=S)Nc1ccc(C(=O)O)cc1)C(Cl)(Cl)Cl (configuration not stated)	none
CCC(=O)NNC(=O)CSc1nnc(-c2ccccc2)c(-c2ccccc2)n1	EBV LMP1 NFkB 85.1
O=C(NCCn1cc(SCC(=O)N2CCOCC2)c2ccccc21)c1ccccc1	none
Cc1cc(NC(=O)CSc2nnc(-c3ccco3)n2C)no1	EBV LMP1 NFkB 71 (no result: HSP90 inh)
O=C(NCCn1cc(SCC(=O)N2CCOCC2)c2ccccc21)c1c(F)cccc1F	none
Cc1cc(C(=O)COC(=O)c2cccnc2Cl)c(C)n1C	LGR2 inh inconclusive, TWEAK Fn14 block 76 (no result: HSP90 inh)
C[C@H]1CN([C@@H](C)CO)C(=O)c2cc(C3=CCCC3)cnc2O[C@@H]1CN(C)C(=O)C1CC1	none (no result: HSP90 inh, TROY NFkB inh, aDG glyco up, TWEAK Fn14 block, EBV LMP1 NFkB)
CCn1c(Cl)c(C=O)s/c1=N\S(=O)(=O)c1ccccc1	LGR2 inh inconclusive, TWEAK Fn14 block 99
CCOC(=O)CC1CCCCN1C(=O)c1cc(COc2cccc3cnccc23)on1 (configuration not stated)	aDG glyco up 6.7, TWEAK Fn14 block 62
CC(C)NC(=O)Nc1ccc2c(c1)C(=O)N([C@H](C)CO)C[C@@H](C)[C@H](CN(C)Cc1ccncc1)O2	none (no result: HSP90 inh, TROY NFkB inh, aDG glyco up, TWEAK Fn14 block, EBV LMP1 NFkB)
Cc1noc(C)c1S(=O)(=O)Nc1ccc2c(c1)CC(=O)N([C@H](C)CO)C[C@H](C)[C@@H](CN(C)S(=O)(=O)c1ccccc1)O2	none (no result: HSP90 inh, TROY NFkB inh, aDG glyco up, TWEAK Fn14 block, EBV LMP1 NFkB)
Cc1cnc(NC(=O)C2CC(=O)N(c3cccc(Cl)c3)C2)s1 (configuration not stated)	LGR2 inh 79.1
O=C(O)C(=O)Nc1ncn[nH]1	none (no result: HSP90 inh)
C/C=C/c1cnc2c(c1)C(=O)N([C@@H](C)CO)C[C@H](C)[C@@H](CN(C)C(=O)c1ccc3c(c1)OCO3)O2	none (no result: HSP90 inh, TROY NFkB inh, aDG glyco up, TWEAK Fn14 block, EBV LMP1 NFkB)
O=C(C1CCN(c2ncnc3c2nc2n3CCCCC2)CC1)N1CCN(c2cccc(Cl)c2)CC1	TWEAK Fn14 block 54
COc1ccc(NC(=O)C#Cc2ccccc2)cc1OC	TWEAK Fn14 block 94.9
Cc1cc(C)c2[nH]c(=O)c(CN(Cc3cccs3)C(=S)NCc3ccco3)cc2c1	TWEAK Fn14 block 64
C[C@H](CO)N1C[C@H](C)[C@@H](CN(C)C(=O)C2CCC2)Oc2cc(Br)ccc2S1(=O)=O	none (no result: HSP90 inh, TROY NFkB inh, aDG glyco up, TWEAK Fn14 block, EBV LMP1 NFkB)
CC1=C(CO)C(=O)OC([C@@H](C)C2CC[C@H]3C4C[C@H]5O[C@]56[C@@H](O)C=CC(=O)[C@]6(C)C4CC[C@]23C)C1 (some centres not stated)	TWEAK Fn14 block 103, EBV LMP1 NFkB 83 (no result: HSP90 inh, LGR2 inh)
Cc1ccc(S(=O)(=O)N[C@@H]2CC[C@H](CCn3cc(C4CCCC4)nn3)O[C@@H]2CO)cc1	none (no result: HSP90 inh, TROY NFkB inh, aDG glyco up, TWEAK Fn14 block, EBV LMP1 NFkB)
CN(c1ccccc1)S(=O)(=O)c1cccc(NC(=O)c2ccc3ncsc3c2)c1	TROY NFkB inh 63, TWEAK Fn14 block 76
S=C(Nc1ccccc1)Nc1ccccn1	none (no result: HSP90 inh)
O=C(N/N=C/c1ccco1)C1CC1c1ccccc1 (configuration not stated)	none
C[C@H](O)C#Cc1ccc([C@@H]2[C@H]3CN(S(=O)(=O)Cc4ccccc4)CCCCN3[C@H]2CO)cc1	none (no result: HSP90 inh, TROY NFkB inh, aDG glyco up, TWEAK Fn14 block, EBV LMP1 NFkB)
COc1ccc(OC)c2[nH]c(=O)c(CCNC(=O)c3ccc(S(=O)(=O)N(C)C)cc3)cc12	EBV LMP1 NFkB 69
Cc1ccc(-c2ccc(S(=O)(=O)NCC3CCCO3)cc2)cc1 (configuration not stated)	none
C[C@@H]1CN([C@H](C)CO)C(=O)c2cc(NC(=O)Cc3ccccc3)ccc2O[C@@H](C)CCCCO[C@H]1CN(C)C(=O)CCC(F)(F)F	none (no result: HSP90 inh, TROY NFkB inh, aDG glyco up, TWEAK Fn14 block, EBV LMP1 NFkB)
O=C(Sc1cccc2cccnc12)c1ccccc1Br	TWEAK Fn14 block 101
O=S(=O)(c1cccc(F)c1)N1CC[C@@H]2[C@H]1c1cc(-c3cccc(F)c3)ccc1N[C@@H]2CO	none (no result: HSP90 inh, TROY NFkB inh, aDG glyco up, TWEAK Fn14 block, EBV LMP1 NFkB)
CO[C@H]1CN(C)C(=O)c2ccc(NC(=O)C3CC3)cc2OC[C@H](C)N(C(=O)CN(C)C)C[C@@H]1C	none (no result: HSP90 inh, TROY NFkB inh, aDG glyco up, TWEAK Fn14 block, EBV LMP1 NFkB)
